Shown are actives, neighbours in structure and some others; about 10% of the full set was active somewhere.
G9a block: G9a (human) methyltransferase inhibition; G9a H3K9 monomethylation, AlphaScreen, 2 h; Potency, µM (top dose mostly 102 µM), most hits filed as inhibitors; actives 8.8% (n = 350,000); AID 504332; note: nearly all actives have a fitted effect of over 75% in size
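Step 1: enzyme (final 20 nM) with compound, 15 min RT. Step 2: substrate peptide 500 nM and SAM 20 uM, 2 h RT. Step 3: anti-H3K9me1 antibody and AlphaScreen beads, 10 min, then plate read.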
Six1-Eya2 inh: inhibitors of human Six1/Eya2 interaction; activity change, % (test concentration not listed); actives 0.56% (n = 360,000); AlphaScreen GST-Six1/His-Eya2 binding, biochemical; active compounds read low; AID 651725; in the data active = activity change below about -65%; inconclusive = mostly about -30% to -63%
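GST-Six1 + His-Eya2 (5X stock: 250/500 nM); Tris pH 8.0, 300 mM NaCl, 0.05% BSA, 0.02% Tween 20; GSH donor/Ni acceptor beads; 1 h 37 °C dark; AlphaScreen readout.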
BAZ2B inh: inhibitors of human BAZ2B bromodomain; Q9UIF8; AlphaScreen BAZ2B-H3K14Ac peptide displacement; Potency, µM (top dose mostly 114 µM), usual class: inhibitors; actives 4.4% (n = 360,000); AID 504333; note: nearly all actives have a fitted effect of over 60% in size
Target sequence (Q9UIF8 whole entry, looked up): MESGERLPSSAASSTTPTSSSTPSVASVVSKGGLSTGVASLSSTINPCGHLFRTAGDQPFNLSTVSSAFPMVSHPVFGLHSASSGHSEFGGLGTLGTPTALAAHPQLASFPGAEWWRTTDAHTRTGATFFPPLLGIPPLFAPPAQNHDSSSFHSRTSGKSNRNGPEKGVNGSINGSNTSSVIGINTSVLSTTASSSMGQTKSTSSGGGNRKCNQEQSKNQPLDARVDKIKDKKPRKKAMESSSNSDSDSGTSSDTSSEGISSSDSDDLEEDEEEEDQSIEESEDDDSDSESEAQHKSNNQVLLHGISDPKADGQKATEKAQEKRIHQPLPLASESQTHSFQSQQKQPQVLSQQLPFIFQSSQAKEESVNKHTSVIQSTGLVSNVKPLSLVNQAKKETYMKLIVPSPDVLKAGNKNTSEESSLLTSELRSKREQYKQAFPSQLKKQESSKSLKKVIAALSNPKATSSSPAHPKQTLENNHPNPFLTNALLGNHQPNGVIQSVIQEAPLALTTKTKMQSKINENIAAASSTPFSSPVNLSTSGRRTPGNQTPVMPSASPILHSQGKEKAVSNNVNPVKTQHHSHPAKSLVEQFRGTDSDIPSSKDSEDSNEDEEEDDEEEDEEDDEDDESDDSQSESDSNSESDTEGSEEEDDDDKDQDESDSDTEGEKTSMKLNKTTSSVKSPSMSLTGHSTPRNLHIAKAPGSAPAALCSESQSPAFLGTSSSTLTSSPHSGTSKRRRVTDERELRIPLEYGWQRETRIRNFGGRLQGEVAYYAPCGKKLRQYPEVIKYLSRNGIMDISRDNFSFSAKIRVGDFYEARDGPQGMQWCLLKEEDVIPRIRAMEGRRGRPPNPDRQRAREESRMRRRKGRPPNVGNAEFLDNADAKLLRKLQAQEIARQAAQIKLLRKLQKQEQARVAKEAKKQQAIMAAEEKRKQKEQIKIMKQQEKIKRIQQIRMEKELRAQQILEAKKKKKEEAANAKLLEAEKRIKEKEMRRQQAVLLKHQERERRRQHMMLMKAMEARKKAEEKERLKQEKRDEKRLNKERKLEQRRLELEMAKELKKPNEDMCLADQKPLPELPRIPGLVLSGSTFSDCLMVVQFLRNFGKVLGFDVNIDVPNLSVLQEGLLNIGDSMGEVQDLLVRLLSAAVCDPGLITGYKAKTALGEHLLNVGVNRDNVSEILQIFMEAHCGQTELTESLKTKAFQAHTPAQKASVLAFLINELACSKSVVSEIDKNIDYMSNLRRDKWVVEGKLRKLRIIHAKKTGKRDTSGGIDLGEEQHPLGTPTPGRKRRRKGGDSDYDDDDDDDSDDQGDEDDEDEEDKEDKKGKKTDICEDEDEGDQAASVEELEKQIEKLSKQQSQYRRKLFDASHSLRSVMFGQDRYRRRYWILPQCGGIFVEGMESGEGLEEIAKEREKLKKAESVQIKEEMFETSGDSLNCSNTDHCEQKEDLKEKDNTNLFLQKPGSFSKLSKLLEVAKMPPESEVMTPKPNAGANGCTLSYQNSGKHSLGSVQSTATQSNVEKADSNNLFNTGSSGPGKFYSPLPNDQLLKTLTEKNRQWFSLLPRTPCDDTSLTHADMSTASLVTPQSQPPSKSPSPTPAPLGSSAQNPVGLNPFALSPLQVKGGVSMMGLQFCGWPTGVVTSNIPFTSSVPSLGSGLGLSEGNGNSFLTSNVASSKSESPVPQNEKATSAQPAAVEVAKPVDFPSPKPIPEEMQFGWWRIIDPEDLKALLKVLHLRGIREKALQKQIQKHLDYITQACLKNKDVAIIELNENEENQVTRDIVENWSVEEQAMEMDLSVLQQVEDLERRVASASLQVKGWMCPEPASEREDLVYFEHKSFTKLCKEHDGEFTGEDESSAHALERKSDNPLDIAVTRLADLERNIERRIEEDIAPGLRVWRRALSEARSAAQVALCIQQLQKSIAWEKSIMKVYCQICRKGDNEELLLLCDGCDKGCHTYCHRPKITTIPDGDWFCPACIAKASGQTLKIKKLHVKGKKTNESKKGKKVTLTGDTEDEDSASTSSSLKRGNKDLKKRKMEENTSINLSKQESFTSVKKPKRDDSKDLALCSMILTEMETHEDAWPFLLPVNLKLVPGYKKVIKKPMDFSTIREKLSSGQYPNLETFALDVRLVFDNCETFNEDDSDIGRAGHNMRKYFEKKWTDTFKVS
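AlphaScreen displacement of biotin-H3(5-23)K14Ac peptide (50 nM final) from BAZ2B (50 nM final) in PBS pH 7.4, 0.01% Tween-20; complex preformed 30 min RT, then compounds (top 110 uM) 30 min RT, beads 20 min dark.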
HP1b binding inh: inhibitors of HP1-beta chromodomain binding to methylated histone tails; Potency, µM (titrated, usually from 114 µM), most hits filed as inhibitors; actives 0.56% (n = 390,000); AlphaScreen HP1-beta / biotin-H3K9me3 peptide binding; P83916; note: nearly all actives have a fitted effect of over 70% in size
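Compound inhibition of the preformed complex between 50 nM HP1-beta and 50 nM biotinylated H3K9me3 peptide was read by AlphaScreen. Buffer was PBS pH 7.4 with 0.01% Tween-20. Incubations ran 30 min at room temperature, with 10 ug/mL donor/acceptor beads.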
JMJD2A Tudor: blocks the human JMJD2A Tudor domain; O75164; AlphaScreen JMJD2A-Tudor / H3K4me3 peptide binding; Potency, µM (series often up to 114 µM), hits mostly inhibitors; actives 4.4% (n = 390,000); note: nearly all actives have a fitted effect of over 50% in size
CtBP-E1A blk: inhibitors of CtBP/E1A interaction. AID 651724. actives 0.49% (n = 340,000). activity change, % (test concentration not listed). AlphaScreen GST-E1A/His-CtBP binding, 1536-well; active compounds read low; in the data active = activity change below about -65%; inconclusive = mostly about -30% to -63%
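GST-E1A and His-tagged CtBP (125 nM each as 5X stock) were preincubated with pin-transferred compound for 2 h at 37 °C in the dark, then glutathione donor and nickel acceptor beads were added for 1 h before AlphaScreen reading.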
A number is an active result; 0 = inactive; ? = inconclusive; - = no result given; [ ] = dose if it differs, or a comment. Unless noted, calls come from the whole dose curve; as a rule, active = well fitted inhibition curve with a large enough effect; inconclusive = small, poorly fitted or top-dose-only effect; inactive = no such curve, though single readings can be large or run the other way.

SMILES | G9a block | Six1-Eya2 inh | BAZ2B inh | HP1b binding inh | JMJD2A Tudor | CtBP-E1A blk
COc1ccc(CCNC(=O)c2ccc(Cn3c(SCc4ccccc4)nc4cccnc43)cc2)cc1 | 0 | - | 0 | 0 | 0 | -
C/C(CCC(C)C)=N\NC(=S)NCc1ccccc1 | 44.7µM | 0 | ? | 0 | 56.2µM | 0
Cc1ccc(-c2nc(NC(=O)CSc3nc(C)nc4sc5c(c34)CCCC5)ns2)cc1 | 0 | - | 0 | 0 | 0 | -
Cc1ccc(SCC(=O)Nc2ccc(N3CCOCC3)cc2)cc1 | 0 | 0 | 0 | 0 | 0 | -
Cc1ccc(C(=O)N=c2sccn2C)cc1S(=O)(=O)N1CCOCC1 | 40µM | ? | 0 | 0 | 0 | ?
COc1cc(/C=C2\SC(=Nc3ccccc3)N(Cc3ccco3)C2=O)ccc1OC(C)C(=O)O (stereo unspecified) | ? | 0 | ? | 0 | ? | 0
CCOC(=O)c1c(NC(=O)c2cc(C(C)C)on2)sc(C)c1C | 20µM | - | 0 | 0 | 0 | -
COc1ccccc1CNc1ncnc2ccc(-c3ccccc3OC)cc12 | 0[0.501 µM] | - | - | - | - | -
CC(C)(C)C(=O)Oc1cccc(Nc2ncnc3ccccc23)c1 | - | 0 | 0 | 0 | 0 | 0
O=C(NCCCCc1ccccc1)c1cccc(NC(=O)C2CC2)c1 | - | 0 | - | 0 | 56.2µM | 0
COc1ccc(-n2c(COc3ccc(C)cc3)n[nH]c2=S)cc1 | - | 0 | 0 | 0 | 0 | -
COc1ccc(CCn2c(-n3nc(C)cc3C)nc3c2c(=O)[nH]c(=O)n3C)cc1 | - | 0 | - | 0 | 3.2µM | 0
CCOc1ccc(NCCC(O)c2ccc(F)cc2)cc1 (stereo unspecified) | 0[2.33 µM] | 0 | 50.1µM | ? | ? | 0
CCn1ccnc1CN1CCc2c([nH]c3ccccc23)C1C(C)(C)C (stereo unspecified) | ? | 0 | ? | 0 | ? | 0
Cc1cc(C(=O)COC(=O)c2cc(Cl)c(O)c(Cl)c2)c(C)n1C | 0[12.7 µM] | ? | 50µM | ? | 50µM | 0
Nc1cc(C(=O)O)ccc1Sc1ccccc1C(=O)O | 4.47µM | 0 | 0 | 0 | 0 | -
COCCNC(=O)NC1(C(F)(F)F)Oc2ccc(Cl)cc2O1 (stereo unspecified) | 40µM | 0 | 0 | 0 | 0 | 0
COC(=O)c1cc(Br)c(=O)n(CCN2CCCCC2)c1 | 0 | 0 | 0 | 0 | 0 | 0
CN1C2CCC1CC(NS(=O)(=O)c1cc(Cl)c(Cl)cc1Cl)C2 (stereo unspecified) | 0 | 0 | 0 | 0 | 0 | 0
CN(C)S(=O)(=O)c1ccc(NC(=O)C2CC(=O)N(Cc3ccccc3Cl)C2)cc1 (stereo unspecified) | 0 | 0 | 0 | 0 | 0 | 0
Cc1nc2nc(SCC(=O)C(C)(C)C)[nH]c2cc1Br | 0 | 0 | 0 | 0 | ? | 0
COc1ccc(C2/C(=C(/O)c3ccccc3)C(=O)C(=O)N2CO)cc1 (stereo unspecified) | ? | 0 | 0 | 0 | 0 | 0
CC[C@@H]1CCC[C@@H](O)[C@@H](C)C(=O)O[C@H](C)[C@@H](C)C/C=C(C)/C(OC)=C\C(=O)N(C)C([C@@H](C)CC)C(=O)N(C)[C@@H](C(C)C)C(=O)N(C)[C@@H](COC)C(=O)N2CCC[C@H]2C(=O)N(C)[C@@H](C(C)C)C(=O)N2CCC[C@H]2C(=O)O1 (stereo partly specified) | - | 0 | - | - | - | 0
COc1cccc(NS(=O)(=O)c2ccc3c(c2)C2C=CCC2C(c2ccc(C(=O)O)cc2)N3)c1 (stereo unspecified) | 7.9µM | ? | 45µM | ? | 45µM | 0
CCOC(=O)c1cc(-c2ccc(F)cc2)n(CCC(=O)Nc2ccccc2OC)c1C | 0 | - | 0 | 0 | ? | -
SMILES | G9a block | Six1-Eya2 inh | BAZ2B inh | HP1b binding inh | JMJD2A Tudor | CtBP-E1A blk
O=C(Nc1cccc(Br)c1)Oc1cccc2cccnc12 | - | -90.3 | - | - | - | ?
CCC(C)NCCOCCOc1ccc(Cl)cc1Br (stereo unspecified) | 2.2µM | 0 | 0 | 0 | 2.5µM | 0
Cc1ccc(CCNS(=O)(=O)c2ccc(C)cc2)cc1 | 0 | 0 | 0 | 0 | 0 | 0
O=C(Cn1cc(COc2ccc(Br)cc2[N+](=O)[O-])nn1)c1ccc(O)cc1 | - | 0 | - | 0 | 50µM | 0
CC1(C)C=Cc2c(ccc3c2OC[C@H](c2ccc(O)cc2O)C3)O1 | 0[2.33 µM] | 0 | 50.1µM | 0 | 50.1µM | 0
Cc1ccccc1Nc1nc(N)nc(COC(=O)CCNS(=O)(=O)c2ccccc2)n1 | 0[2.33 µM] | 0 | ? | 0 | 0 | 0
COc1ccc(C)cc1NC(c1nnc(-c2ccccc2)o1)c1ccc(F)cc1Cl (stereo unspecified) | ? | - | ? | 0 | 0 | -
